Consider 7 compounds from PubChem BioAssay (NCI).

The panel holds about 83,000 compounds, 20% with a hit somewhere; the sample as a whole holds those more often.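 How to read the values: 0–100, growth inhibition (40 = 60% inhibited); 0, no net growth; -100 to 0, cell death (-40 = 40% of starting cells died; -100 = all dead).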 Values without a mark were called inactive. Activity calls are given as the source filed them. The calls were made as follows: active = growth percent below 10; inactive = the rest.

Among the test systems are DU-145 prostate; K-562 leukemia; MALME-3M melanoma; MDA-MB-231 breast; RXF 393 renal; SF-268 CNS; SF-295 CNS; SF-539 CNS; UACC-257 melanoma; M14 melanoma; HCT-15 colon; HT29 colon; SNB-75 CNS; SNB-19 CNS; U251 CNS; PC-3 prostate; SK-MEL-5 melanoma; UACC-62 melanoma; LOX IMVI melanoma; SK-MEL-28 melanoma.
Holding throughout (assay): NCI-60 one-dose screen, 48 h (100 = growth as untreated, 0 = no growth, -100 = all killed)
Common to all, as to conditions: 10 µM unless noted

Consider `N#Cc1cncc(-c2ccc3ncnc(Nc4cccc(Cl)c4)c3c2)c1`, for which the growth in the assay with DU-145 prostate is 63.4%; in the assay on K-562 leukemia, 87%; with MALME-3M melanoma, 76.8%; with MDA-MB-231 breast, 66.6%; with RXF 393 renal it was 45.9%; with SF-268 CNS, 68.5%. Further, the growth was 76% in the assay with SF-295 CNS; 78% in the assay on SF-539 CNS; 72.6% in the assay on UACC-257 melanoma; 83.8% in the assay on M14 melanoma; 77.9% with HCT-15 colon; 66.8% with HT29 colon. Moreover, the growth in the assay with SNB-75 CNS is 65.5%; with SNB-19 CNS, 63.3%; in the assay with U251 CNS it was 62.1%; in the assay with PC-3 prostate, 63.5%; with SK-MEL-5 melanoma it was 75.4%; in the assay on UACC-62 melanoma, 81.7%. Moreover, the growth in the assay on LOX IMVI melanoma is 91.1%; in the assay on SK-MEL-28 melanoma, 81.8%.

Regarding `CNC(=O)c1ccccc1Nc1nc(Nc2cc(OC)c(OC)c(OC)c2)ncc1Br`, the growth with DU-145 prostate was 9.08% (active); in the assay on K-562 leukemia, 8.02% (active); in the assay with MALME-3M melanoma, -39.5% (active); with MDA-MB-231 breast it was -3.87% (active); with RXF 393 renal, -64.8% (active); in the assay with SF-268 CNS, -32.7% (active). Moreover, the growth in the assay on SF-295 CNS was -6.65% (active); with SF-539 CNS, -79.2% (active); in the assay with UACC-257 melanoma, -30.9% (active); in the assay with M14 melanoma it was -52.9% (active); in the assay on HCT-15 colon, 3.34% (active); in the assay on HT29 colon, -0.259% (active). The growth is -55% (active) in the assay on SNB-75 CNS; 6.35% (active) in the assay on SNB-19 CNS; -9.93% (active) in the assay with U251 CNS; 61.4% in the assay on PC-3 prostate; -22.3% (active) in the assay with SK-MEL-5 melanoma; -69.6% (active) in the assay on UACC-62 melanoma. Further, the growth with LOX IMVI melanoma was -60.3% (active); with SK-MEL-28 melanoma it was -13.6% (active).

`Nc1nc(NC(=O)Nc2ccc(C(=O)O)cc2)nn1-c1ccc(S(N)(=O)=O)cc1`: the growth was 97.3% with DU-145 prostate; 102% with K-562 leukemia; 85.7% with MALME-3M melanoma; 75.3% in the assay with MDA-MB-231 breast; 94.1% with RXF 393 renal; 95.1% with SF-268 CNS. For the same compound, the growth with SF-295 CNS is 104%; in the assay with SF-539 CNS it was 95.9%; with UACC-257 melanoma, 89.9%; with M14 melanoma, 95.4%; in the assay on HCT-15 colon it was 105%; with HT29 colon it was 105%. Moreover, the growth in the assay on SNB-75 CNS is 90.4%; in the assay with SNB-19 CNS it was 90.6%; in the assay with U251 CNS it was 93.2%; with PC-3 prostate, 83.6%; in the assay on SK-MEL-5 melanoma it was 96.1%; in the assay on UACC-62 melanoma, 96.2%. The growth with LOX IMVI melanoma was 98.8%; in the assay with SK-MEL-28 melanoma, 100%.

For the compound `CCC1S/C(=N\N=C(\C)c2cc3cc(Cl)ccc3o2)N(c2ccccc2)C1=O` (stereo not given), the growth in the assay with DU-145 prostate was 131%; in the assay with K-562 leukemia, 92.2%; in the assay on MALME-3M melanoma, -3.03% (active); with MDA-MB-231 breast, 89.4%; in the assay with RXF 393 renal it was 131%; in the assay on SF-268 CNS it was 108%. For the same compound, the growth was 103% in the assay with SF-295 CNS; 122% with SF-539 CNS; 154% with UACC-257 melanoma; 61.5% with M14 melanoma; 107% with HCT-15 colon; 111% in the assay on HT29 colon. Besides, the growth was 110% with SNB-75 CNS; 101% in the assay with SNB-19 CNS; 99% with U251 CNS; 84.6% in the assay with PC-3 prostate; 49.5% with SK-MEL-5 melanoma; 88.9% with UACC-62 melanoma. The growth was 85.4% with LOX IMVI melanoma and 111% in the assay with SK-MEL-28 melanoma.

In the case of `CCCCCCCCCCCCCCCCCC1=NC(C)(C)CN1CC(C)O` (stereo not given), the growth was 34.5% in the assay with DU-145 prostate; -25.7% (active) in the assay on K-562 leukemia; 97.4% with MALME-3M melanoma; -9.03% (active) in the assay with MDA-MB-231 breast; 66.4% in the assay on RXF 393 renal; 14.6% with SF-268 CNS. The growth in the assay with SF-295 CNS was 95.9%; in the assay with SF-539 CNS, 19.9%; in the assay with UACC-257 melanoma, 103%; with M14 melanoma, 36.6%; in the assay on HCT-15 colon, 10.3%; in the assay with HT29 colon, -4.49% (active). For the same compound, the growth in the assay on SNB-75 CNS is 97.8%; with SNB-19 CNS, 85.3%; in the assay with U251 CNS, 74%; with PC-3 prostate, 53.4%; with SK-MEL-5 melanoma, 100%; in the assay with UACC-62 melanoma it was 105%. Moreover, the growth in the assay on LOX IMVI melanoma is -83.1% (active); in the assay with SK-MEL-28 melanoma, 105%.

As to `C=C(CNCCO)[C@@H]1CC[C@]2(CO)CC[C@]3(C)[C@H](CC[C@@H]4[C@@]5(C)CCC(N)C(C)(C)[C@@H]5CC[C@]43C)[C@@H]12` (stereo not given in full), the growth in the assay on DU-145 prostate was 53%; with K-562 leukemia, -43.3% (active); in the assay with MALME-3M melanoma, -75.1% (active); with MDA-MB-231 breast it was 2.59% (active); in the assay with RXF 393 renal, 50.4%; with SF-268 CNS it was 33.1%. Moreover, the growth in the assay on SF-295 CNS was 46.5%; with SF-539 CNS, -6.75% (active); in the assay on UACC-257 melanoma it was -81.5% (active); in the assay with M14 melanoma, -70.2% (active); with HCT-15 colon it was 77%; with HT29 colon, -22.4% (active). Moreover, the growth with SNB-75 CNS is 43.5%; with SNB-19 CNS it was 53.9%; in the assay on U251 CNS it was -78.5% (active); in the assay with PC-3 prostate, 61.9%; in the assay on SK-MEL-5 melanoma, -87.8% (active); in the assay on UACC-62 melanoma, 9.7% (active). Besides, the growth is -67.8% (active) in the assay with LOX IMVI melanoma and -76.3% (active) with SK-MEL-28 melanoma.

As for `COc1ccc(/C(C)=C(\c2ccc(Cl)cc2)c2ccc(OCCN3CCCCC3)cc2)cc1`, the growth with DU-145 prostate is 78.8%; in the assay with K-562 leukemia, 3.68% (active); in the assay with MALME-3M melanoma, 35.1%; with MDA-MB-231 breast, 45.7%; in the assay with RXF 393 renal, 33.5%; with SF-268 CNS, 59.2%. The growth was 7.09% (active) in the assay on SF-295 CNS; 43.9% in the assay with SF-539 CNS; 1.77% (active) in the assay on UACC-257 melanoma; 4.01% (active) with M14 melanoma; 9.98% (active) with HCT-15 colon; -2.6% (active) in the assay on HT29 colon. Moreover, the growth with SNB-75 CNS was 89.1%; in the assay on SNB-19 CNS, 62.8%; in the assay with U251 CNS, 36.4%; with PC-3 prostate it was 41%; in the assay on SK-MEL-5 melanoma, -39% (active); in the assay on UACC-62 melanoma, 33.4%. For the same compound, the growth was 3.11% (active) in the assay on LOX IMVI melanoma and 20.1% in the assay on SK-MEL-28 melanoma.
